In the supplement of paper PMC7801607:

Tests used:
[1] = tested on: CHO; experiment: % viability of CHO cells (MTT); higher = less toxic; conditions: 48 h
Summary of the method: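 CHO cells were seeded at 10^6 cells/well in 200 µL and left overnight to attach. The medium was then replaced with fresh medium containing compound at 2 or 20 µM for 48 h. Survival was read colorimetrically with the tetrazolium (MTT) assay. Percent viability was expressed relative to untreated cells.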

[2] = tested on: HepG2-A16-CD81; experiment: % inhibition of HepG2 viability (CellTiter-Glo); higher = more toxic; conditions: 5 µM
[3] = tested on: Plasmodium falciparum NF54 stage IV/V gametocytes; experiment: % inhibition of gametocyte viability (PrestoBlue); higher = more inhibition; conditions: 48 h
Summary of the method: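 Stage IV/V NF54 gametocytes (2% gametocytaemia, 5% haematocrit, 100 µL/well) were exposed to compound at 1 or 5 µM. Incubation was 48 h at 37 °C, stationary and hypoxic, followed by 10 µL PrestoBlue for 2 h. Fluorescence at 612 nm was read on 70 µL of transferred supernatant. Percent inhibition of gametocyte viability was normalised to DMSO and kill controls from a single run.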

[4] = tested on: Plasmodium falciparum NF54 asexual blood stage; experiment: % inhibition of asexual blood stage proliferation (pLDH); higher = more inhibition; conditions: 72 h
Summary of the method: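 Plasmodium falciparum NF54 ring-stage cultures (1% haematocrit, 2% parasitaemia) were exposed to compound at 2 or 20 µM in 96-well plates. Incubation was 72 h at 37 °C under 4% CO2, 3% O2 and 93% N2. Survival was read colorimetrically at 620 nm with the parasite lactate dehydrogenase assay. Percent inhibition of asexual proliferation was normalised to DMSO and kill controls, and the screen was run on two separate occasions.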

[5] = tested on: Plasmodium falciparum NF54 stage IV/V gametocytes; experiment: % inhibition of gametocyte viability (ATP bioluminescence); higher = more inhibition; conditions: 24 h
Summary of the method: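 In 96-well plates, compound at 1 or 5 µM was added to 30,000 density-gradient-enriched stage IV/V NF54 gametocytes per well and incubated for 24 h at 37 °C. ATP readout used the Promega BacTiter Glo bioluminescence system. Percent inhibition of gametocyte viability comes from a single run, normalised to control wells.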

[6] = tested on: Plasmodium falciparum NF54 stage IV/V gametocytes; experiment: % inhibition of gametocyte viability (luciferase reporter); higher = more inhibition; conditions: 48 h
Summary of the method: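 Luminescence from 30 µL lysate combined with 30 µL Promega luciferin substrate was recorded on a GloMax-Multi+ reader using 10 s integration. The lysate came from stage IV/V NF54-Pfs16-GFP-Luc gametocytes (2% gametocytaemia, 2% haematocrit) held with compound at 1 or 5 µM for 48 h at 37 °C under stationary, hypoxic conditions. Percent inhibition was normalised against controls run once.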

[7] = tested on: Plasmodium berghei ANKA liver stage in HepG2-A16-CD81; experiment: % inhibition of liver stage parasite viability (luciferase); higher = more inhibition; conditions: 5 µM; 48 h
Description: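 Single-concentration screen of the MMV Pandemic Response Box. P. falciparum NF54 asexual blood stages: pLDH assay, 72 h at 37 °C, 2 and 20 µM, n=2. Stage IV/V gametocytes (NF54): luciferase reporter (NF54-Pfs16-GFP-Luc, 48 h), ATP bioluminescence (24 h) and PrestoBlue (48 h) at 1 and 5 µM, n=1. P. berghei liver stage (luciferase in HepG2-A16-CD81, 48 h post infection) at 5 µM, n=4. All normalised to DMSO and kill controls as % inhibition.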
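Wherever % inhibition of HepG2 viability (CellTiter-Glo) is given: HepG2-A16-CD81 hepatoma cells plated as in the liver-stage assay but without sporozoites, with DMSO wells as negative and 25 µM puromycin as positive control.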

Compound	% viability of CHO cells ([1]; 2 µM)	% viability of CHO cells ([1]; 20 µM)	% inhibition of HepG2 viability [2]	% inhibition of gametocyte viability ([3]; 1 µM)	% inhibition of gametocyte viability ([3]; 5 µM)	% inhibition of asexual blood stage proliferation ([4]; 2 µM)	% inhibition of asexual blood stage proliferation ([4]; 20 µM)	% inhibition of gametocyte viability ([5]; 1 µM)	% inhibition of gametocyte viability ([5]; 5 µM)	% inhibition of gametocyte viability ([6]; 1 µM)	% inhibition of gametocyte viability ([6]; 5 µM)	% inhibition of liver stage parasite viability [7]
CO/N=C(\C(=O)N[C@@H]1C(=O)N2C(C(=O)OCOC(=O)C(C)(C)C)=C(/C=C\c3scnc3C)CS[C@H]12)c1csc(N)n1	146%	60.3%	-3.45%	< 0%	1.37%	7.74%	37.7%	0.449%	5.98%	< 0%	22.6%	34%
COc1ccc(NC(=O)c2cc3ccccn3n2)cc1	112%	57%	-0.446%	< 0%	10.6%	20.3%	87.1%	< 0%	< 0%	< 0%	< 0%	-110%
C[C@@H]1O[C@@H]1P(=O)(O)O	107%	72.6%	-3.69%	< 0%	36.1%	-0.28%	11.5%	< 0%	< 0%	< 0%	4.89%	-6.92%
NC[C@H]1O[C@H](O[C@H]2[C@H](O)[C@@H](O[C@H]3O[C@H](CO)[C@@H](O)[C@H](N)[C@H]3O)[C@H](N)C[C@@H]2N)[C@H](N)C[C@@H]1O	111%	8.4%	-3.85%	< 0%	1.53%	-2.54%	18.7%	< 0%	< 0%	< 0%	6.32%	–
CC1(C)Cc2c(C#N)c(SCCc3ccccc3)nc(N3CCOCC3)c2CO1	112%	112%	-1.4%	9.17%	45.1%	17.3%	89.2%	< 0%	< 0%	< 0%	3.41%	18.8%
CCCNc1ccc(S(=O)(=O)Nc2cc(C)on2)cc1	93.3%	116%	-1.94%	-0.214%	6.51%	1.93%	-9.2%	0.832%	< 0%	< 0%	< 0%	–
CC(Cc1ccccc1)C(=O)Nc1ccc(Cl)cc1C(=O)O (stereo not given)	102%	99.8%	5.78%	< 0%	< 0%	35.5%	76.5%	< 0%	< 0%	13.7%	11.5%	8.73%
O=C(/C=C/n1cnc(-c2cc(C(F)(F)F)cc(C(F)(F)F)c2)n1)NNc1cnccn1	102%	103%	-11.2%	11.2%	-0.3%	-23.5%	56.5%	0.272%	< 0%	0.0379%	< 0%	11.6%
CC(=N)N1CC[C@H](SC2=C(C(=O)O)N3C(=O)[C@@H]([C@@H](C)O)[C@H]3C2)C1	85.2%	33.9%	-4.07%	< 0%	< 0%	5.77%	14.6%	< 0%	< 0%	< 0%	0.678%	–
C[C@H]1COc2c(N3CCN(C)CC3)c(F)cc3c(=O)c(C(=O)O)cn1c23	92.1%	104%	-1.57%	< 0%	18%	15.5%	39.9%	1.98%	1.75%	18.2%	0.53%	11.6%
COc1cc(Cc2cnc(N)nc2N)cc(OC)c1OC	111%	126%	1.34%	4.58%	22.2%	23.4%	33.1%	0.869%	< 0%	< 0%	< 0%	–
O=C(N[C@H](CCS)C(=O)N[C@H](Cc1ccccc1)C(=O)O)c1cc2ccccc2[nH]1	78.3%	74.3%	-0.7%	< 0%	< 0%	1.01%	7.64%	< 0%	< 0%	< 0%	12%	5.97%
